A number with no mark means an inactive call.
Key:
[1] = test system: Sporothrix brasiliensis CBS 133006; test: growth inhibition relative to untreated control; higher = more growth inhibition (more antifungal activity), active = 80 or more; extreme values may be limits of the assay; settings: 1 µM; 48 h
Procedure, shortened: (§1)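 The reported figure is percent growth inhibition relative to untreated cells, from quadruplicate runs. Yeast-form cells of the reference isolates at 1 x 10^5 CFU/ml were exposed to library compounds at a final 1 μM for 48 h at 35°C in 5% CO2, and growth was assessed by microscopy and spectrophotometric readings.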

[2] = test system: Sporothrix schenckii ATCC 32286; test: as above; settings: 1 µM; 48 h
Procedure, shortened: as §1

Structure (SMILES): CC(C)=CCC/C(C)=C/CNCCNC1C2CC3CC(C2)CC1C3 (stereo not given)
- growth inhibition [1]: 44.2%
- growth inhibition [2]: 22.2%

Structure (SMILES): Nc1ncc(-c2ccc(C(F)(F)F)nc2)cc1-c1ccc(C(F)(F)F)nc1
- growth inhibition [1]: 18.2%
- growth inhibition [2]: 11%

Structure (SMILES): Cc1ccc(-c2nc(CN(Cc3ccccn3)C(C)C)cs2)o1
- growth inhibition [1]: 24%
- growth inhibition [2]: 1.75%

Structure (SMILES): CCc1c(C)nc(-n2nc(C)cc2NC(=O)c2ccccc2SC)[nH]c1=O
- growth inhibition [1]: 93.5% (active)
- growth inhibition [2]: 76.8%

Structure (SMILES): O=C(C1CCN(c2nnc(-n3cccc3)s2)CC1)N1CCC(Cc2ccccc2)CC1
- growth inhibition [1]: 7.5%
- growth inhibition [2]: 0.5%

Structure (SMILES): COCC(C)NC(=O)CSc1ncnc2sc(-c3ccccc3)cc12 (stereo not given)
- growth inhibition [1]: 17.8%
- growth inhibition [2]: 14.2%

Structure (SMILES): N#Cc1ccc(-c2cnc(N)c(-c3ccc(C(N)=O)cc3)n2)cc1
- growth inhibition [1]: 3.75%
- growth inhibition [2]: 9%

Structure (SMILES): COc1cccc(-c2cc3c(Nc4cccnc4)nccc3[nH]2)c1
- growth inhibition [1]: 4%
- growth inhibition [2]: 5%

Structure (SMILES): COc1ccc(-c2nc(-c3cccc(NC(=O)Cc4ccc(F)cc4)c3)no2)cc1OC
- growth inhibition [1]: 6.25%
- growth inhibition [2]: 4%

Structure (SMILES): Cc1cccc(-c2nc(Nc3ccncn3)c3sccc3n2)n1
- growth inhibition [1]: 1%
- growth inhibition [2]: 9.75%

Structure (SMILES): CC(=O)Oc1ccccc1C(=O)Nc1ncc([N+](=O)[O-])s1
- growth inhibition [1]: 3.5%
- growth inhibition [2]: 14%

Structure (SMILES): CNc1cc(C)nc(C2CN(C(=O)c3n[nH]c4ccccc34)CCO2)c1 (stereo not given)
- growth inhibition [1]: 5.75%
- growth inhibition [2]: 4.5%

Structure (SMILES): COc1ccc(C(=N)N)cc1-c1cn(-c2ccc(C(=N)N)cc2)nn1
- growth inhibition [1]: 51.8%
- growth inhibition [2]: 0%

Structure (SMILES): O=C(NC1CCN(c2ccnc3ccccc23)C1)c1cccc(C(F)(F)F)c1 (stereo not given)
- growth inhibition [1]: 0%
- growth inhibition [2]: 1.5%

Structure (SMILES): COC(=O)Nc1nc2cc(C(=O)c3ccccc3)ccc2[nH]1
- growth inhibition [1]: 3.75%
- growth inhibition [2]: 16%

Structure (SMILES): N=C(N)Nc1ccc(-c2ccc(-c3ccc(N=C(N)N)c(Cl)c3)o2)cc1Cl
- growth inhibition [1]: 1.75%
- growth inhibition [2]: 0%

Structure (SMILES): O=C(NCc1nnc2n1CCCCC2)c1ccc(-c2ccc(F)cc2)o1
- growth inhibition [1]: 11.2%
- growth inhibition [2]: 0%

Structure (SMILES): CCOc1ccccc1C(=O)Nc1cccc(-c2nc3ncccn3c2C)c1
- growth inhibition [1]: 6.75%
- growth inhibition [2]: 12.2%

Structure (SMILES): c1ccc(Oc2ccc(-c3cc(N4CCOCC4)[nH]n3)cc2)cc1
- growth inhibition [1]: 4.25%
- growth inhibition [2]: 8%

Structure (SMILES): Clc1cccc(CO[C@H]2CCc3ccccc3[C@@H]2n2ccnn2)c1
- growth inhibition [1]: 15.8%
- growth inhibition [2]: 3%

Structure (SMILES): CC1CCCN(C(=O)C(C)Nc2cc(Cl)ccc2N2CCOCC2)C1 (stereo not given)
- growth inhibition [1]: 11.5%
- growth inhibition [2]: 0.5%

Structure (SMILES): O=C(c1ccc(F)cc1)N(CCNc1ccccc1)c1ccccc1
- growth inhibition [1]: 16.5%
- growth inhibition [2]: 12.2%

Structure (SMILES): c1csc(-c2cnc3sc(NCC4CCOCC4)nn23)c1
- growth inhibition [1]: 19.8%
- growth inhibition [2]: 8.75%

Structure (SMILES): CC(C)C(NC(=O)Cc1cccc2ccccc12)C(=O)Nc1cccc(C#N)c1 (stereo not given)
- growth inhibition [1]: 4%
- growth inhibition [2]: 9.25%

Structure (SMILES): CC(C)(C(=O)Nc1ccc(F)cc1)n1cc(-c2ccccc2F)cn1
- growth inhibition [1]: 0%
- growth inhibition [2]: 11%

Structure (SMILES): COc1ccc(-c2nn(C(C)C)c3ncnc(N)c23)cc1OC
- growth inhibition [1]: 6%
- growth inhibition [2]: 14.2%

Structure (SMILES): O=C(Nc1cnc2ccccc2c1)c1cccc(-n2cnnn2)c1
- growth inhibition [1]: 0%
- growth inhibition [2]: 4.75%

Structure (SMILES): CN(C(=O)c1cc2c(-c3cncnc3)cccc2[nH]1)c1ccccc1
- growth inhibition [1]: 8.25%
- growth inhibition [2]: 3.25%

Structure (SMILES): O=C(c1ccc(NCCO)cc1)C1C[C@H]1c1ccc(Cl)cc1 (stereo not given in full)
- growth inhibition [1]: 2%
- growth inhibition [2]: 8.5%

Structure (SMILES): CC1CS(=O)(=O)CCN1/N=C/c1ccc([N+](=O)[O-])o1 (stereo not given)
- growth inhibition [1]: 6%
- growth inhibition [2]: 7%

Structure (SMILES): COc1ccc(OC(C)C(=O)Nc2ccc(Cl)cc2C)cc1 (stereo not given)
- growth inhibition [1]: 10.5%
- growth inhibition [2]: 11.2%

Structure (SMILES): Cc1ccc2nc(Cl)c(CNCc3cccs3)cc2c1
- growth inhibition [1]: 0%
- growth inhibition [2]: 2.25%

Structure (SMILES): CC(C)(C)OC(=O)N1CCN(c2cc(-c3ccc(Oc4ccccc4)cc3)n[nH]2)CC1
- growth inhibition [1]: 10.5%
- growth inhibition [2]: 0%

Structure (SMILES): CNc1snc(C)c1C(=O)NCCOc1ccc(OC)cc1
- growth inhibition [1]: 12.2%
- growth inhibition [2]: 7.5%

Structure (SMILES): CN(C)CCNC(=O)N1CCCN(c2ncnc3cc(-c4ccccc4)sc23)CC1
- growth inhibition [1]: 10.5%
- growth inhibition [2]: 13.2%
